In PMC4336329 (PLoS ONE, 2015):
Among all 310,000 compounds or so, about 2,200 (0.71%) showed an effect of 50% or more. Effects have a minus sign here. The sample as a whole holds a higher share of strong results than the screen did.

What follows are compounds tested against human ether-à-go-go-related gene (hERG) potassium channel (human, UniProt Q12809) (assay: primary screen, population patch clamp on CHO cells stably expressing hERG; higher = less effect of the substance).
Sequence of human ether-à-go-go-related gene (hERG) potassium channel (Q12809 whole entry, looked up): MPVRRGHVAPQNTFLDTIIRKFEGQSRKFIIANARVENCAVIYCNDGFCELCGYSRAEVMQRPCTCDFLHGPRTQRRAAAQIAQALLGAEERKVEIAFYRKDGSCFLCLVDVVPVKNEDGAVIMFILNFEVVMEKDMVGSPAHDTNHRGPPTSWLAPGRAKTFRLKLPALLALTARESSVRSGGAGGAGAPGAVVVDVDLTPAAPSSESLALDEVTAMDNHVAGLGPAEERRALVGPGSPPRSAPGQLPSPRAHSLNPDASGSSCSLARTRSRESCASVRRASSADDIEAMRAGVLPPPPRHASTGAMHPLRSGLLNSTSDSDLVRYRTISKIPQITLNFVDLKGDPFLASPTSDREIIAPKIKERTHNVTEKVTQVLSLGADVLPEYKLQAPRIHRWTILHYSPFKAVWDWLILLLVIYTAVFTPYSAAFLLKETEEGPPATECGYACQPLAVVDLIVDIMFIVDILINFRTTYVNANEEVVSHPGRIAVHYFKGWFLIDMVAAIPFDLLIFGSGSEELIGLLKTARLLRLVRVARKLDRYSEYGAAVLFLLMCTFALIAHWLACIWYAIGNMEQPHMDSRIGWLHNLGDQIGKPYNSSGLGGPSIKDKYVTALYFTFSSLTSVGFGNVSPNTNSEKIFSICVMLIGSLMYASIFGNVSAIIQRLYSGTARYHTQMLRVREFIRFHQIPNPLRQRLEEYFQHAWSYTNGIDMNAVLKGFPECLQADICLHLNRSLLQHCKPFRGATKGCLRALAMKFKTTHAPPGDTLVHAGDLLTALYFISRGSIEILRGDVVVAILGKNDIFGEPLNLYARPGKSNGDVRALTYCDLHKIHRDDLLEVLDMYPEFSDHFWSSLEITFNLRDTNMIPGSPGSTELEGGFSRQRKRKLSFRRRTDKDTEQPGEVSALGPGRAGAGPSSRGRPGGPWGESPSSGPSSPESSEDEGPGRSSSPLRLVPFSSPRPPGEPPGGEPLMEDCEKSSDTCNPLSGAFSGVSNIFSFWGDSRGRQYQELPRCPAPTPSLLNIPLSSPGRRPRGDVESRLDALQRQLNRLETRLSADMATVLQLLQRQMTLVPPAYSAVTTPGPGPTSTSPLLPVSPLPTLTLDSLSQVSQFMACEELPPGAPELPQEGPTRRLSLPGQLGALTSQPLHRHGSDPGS
In the case of CC(=O)c1ccc(N2CCN(C(=O)COc3ccccc3F)CC2)c(F)c1, the “hERG current change (%, negative = inhibition) at 1uM” value is reported as -11.1%. C=CCn1c(SCC(=O)NNC(=O)Nc2cccc(Cl)c2)nnc1-c1ccccc1 was tested, and the “hERG current change (%, negative = inhibition) at 1uM” value was 6.04%. With COc1cc(NC(=S)N2CCN(C)CC2)cc(OC)c1 the “hERG current change (%, negative = inhibition) at 1uM” value was 14.3%. CCc1ccc(CN2CCC(n3nccc3NC(=O)C3CCCC3)CC2)cc1 was tested, and the “hERG current change (%, negative = inhibition) at 1uM” value was -68.2%. For O=C1C=C(NCc2ccc(Cl)cc2)CC(c2ccco2)C1 (centres unmarked), the “hERG current change (%, negative = inhibition) at 1uM” value was -91.3%. In the case of O=C(CN1CCCC1)Nc1ccc(F)cc1, the “hERG current change (%, negative = inhibition) at 1uM” value is reported as 16.6%. For Cc1nnc(NCc2n[nH]c(=O)c3ccccc23)c2ccccc12, the “hERG current change (%, negative = inhibition) at 1uM” value was 9.65%. For N=c1c(C(=O)NCC2CCCO2)cc2c(=O)n3ccccc3nc2n1Cc1ccccc1 (centres unmarked), the “hERG current change (%, negative = inhibition) at 1uM” value was -72.3%. With COc1cccc(CNC(=O)CCC2CCCN(Cc3cc(Cl)ccc3O)C2)c1 (centres unmarked) the “hERG current change (%, negative = inhibition) at 1uM” value was -20%. In the case of O=C(OCc1cnc(Cl)s1)c1cccc(Cl)c1, the “hERG current change (%, negative = inhibition) at 1uM” value is reported as -5.8%. With Cc1cc(C)n(Cc2ccccc2)c(=O)c1S(=O)(=O)c1ccccc1 the “hERG current change (%, negative = inhibition) at 1uM” value was 3.34%. In the case of O=C(NCCCN1CCN(CCCNC(=O)c2cccc(Cl)c2)CC1)c1cccc(Cl)c1, the “hERG current change (%, negative = inhibition) at 1uM” value is reported as -74.5%. CN(c1cccc(NC(=O)CN(c2cccc(F)c2)S(C)(=O)=O)c1)S(C)(=O)=O was tested, and the “hERG current change (%, negative = inhibition) at 1uM” value was 11.3%. For CCCC(=NCCc1c(C)[nH]c2ccccc12)C1=C(O)CC(c2ccccc2)CC1=O (centres unmarked), the “hERG current change (%, negative = inhibition) at 1uM” value was -11.1%. In the case of Cn1c(=O)n(C)c2cc(NS(C)(=O)=O)ccc21, the “hERG current change (%, negative = inhibition) at 1uM” value is reported as 8.26%. CC(=O)Nc1ccc(NC(=O)C(C)Sc2n[nH]c(-c3ccc(C)cc3)n2)cc1 (centres unmarked) was tested, and the “hERG current change (%, negative = inhibition) at 1uM” value was 8.42%. COc1ccc(OC)c(NC(=O)CSc2nc(=O)n(Cc3ccccn3)c3c2CCC3)c1 was tested, and the “hERG current change (%, negative = inhibition) at 1uM” value was -2.43%. In the case of CS(=O)(=O)c1cccc(-c2nnc(NC(=O)C3=COCCO3)o2)c1, the “hERG current change (%, negative = inhibition) at 1uM” value is reported as 0.983%. In the case of O=C(NCC1CCN(Cc2ccccc2Cl)CC1)Nc1ccccc1F, the “hERG current change (%, negative = inhibition) at 1uM” value is reported as -6.32%. In the case of Clc1ccc(-c2nnc(NC3=NCCCCC3)o2)cc1, the “hERG current change (%, negative = inhibition) at 1uM” value is reported as 10%. CCOC(=O)C1(CC2CC2)CCN(Cc2ccc(OC)cc2F)CC1 was tested, and the “hERG current change (%, negative = inhibition) at 1uM” value was -73.3%. For CN(C)CCCN(C(=O)C1=COCCO1)c1nc2ccc(Br)cc2s1.Cl, the “hERG current change (%, negative = inhibition) at 1uM” value was -25.1%. In the case of O=C(Nc1ccnn1C1CCN(CCCC2CCCC2)CC1)c1ccccc1, the “hERG current change (%, negative = inhibition) at 1uM” value is reported as -60.9%. With Nc1ccc(O)cc1 the “hERG current change (%, negative = inhibition) at 1uM” value was 10.2%. CC(C)c1ccc(NC(=O)c2ccc(NC3=NC4CS(=O)(=O)CC4S3)cc2)cc1 (centres unmarked) was tested, and the “hERG current change (%, negative = inhibition) at 1uM” value was -0.0656%. CCN(Cc1ccccc1)C(=O)C1CCN(C/C(C)=C/c2ccccc2)CC1.O=C(O)C(=O)O was tested, and the “hERG current change (%, negative = inhibition) at 1uM” value was -31%. With CC1CCCCN1CCNC(=O)CC1Oc2ccccc2NC1=O (centres unmarked) the “hERG current change (%, negative = inhibition) at 1uM” value was 5.21%. With COc1cccc(CNC(=O)CCC2CCCN(Cc3ccc(OC(F)F)cc3)C2)c1 (centres unmarked) the “hERG current change (%, negative = inhibition) at 1uM” value was -80.1%. COc1cc(C(CCN2CCCCC2)c2c(OC)cc(OC)c3c(-c4ccccc4)cc(=O)oc23)cc(OC)c1OC (centres unmarked) was tested, and the “hERG current change (%, negative = inhibition) at 1uM” value was -12%. Cc1ccc(CN2CCN(Cc3ccccc3)C(CCO)C2)s1 (centres unmarked) was tested, and the “hERG current change (%, negative = inhibition) at 1uM” value was -26.7%. COc1ccc(-n2nc3c(N4CCC(C(=O)NCCc5ccco5)CC4)nnc(C)c3c2C)cc1 was tested, and the “hERG current change (%, negative = inhibition) at 1uM” value was 19.1%. For O=C(Cn1cnc(S(=O)(=O)N2CCCC2)c1)Nc1cccc(F)c1, the “hERG current change (%, negative = inhibition) at 1uM” value was 14.4%. COc1ccc(/C(C)=N/Nc2ccc(C(=O)O)cc2)cc1OC.O=S(=O)(O)O was tested, and the “hERG current change (%, negative = inhibition) at 1uM” value was 11.7%. With Brc1ccc(-[n+]2c(-c3ccccc3)cc(-c3ccccc3)cc2-c2ccccc2)cc1.[O-][Cl+3]([O-])([O-])[O-] the “hERG current change (%, negative = inhibition) at 1uM” value was -18.7%. With CCC1Oc2nc(SC)nnc2-c2ccccc2N1C(=O)c1ccccc1 (centres unmarked) the “hERG current change (%, negative = inhibition) at 1uM” value was 11.8%. In the case of CC(=O)Oc1ccc(/C=C(\NC(=O)c2ccco2)C(=O)NCc2ccccc2)cc1, the “hERG current change (%, negative = inhibition) at 1uM” value is reported as -58.9%. OCCC1CN(Cc2cccc(-n3cccn3)c2)CCN1Cc1ccccc1 (centres unmarked) was tested, and the “hERG current change (%, negative = inhibition) at 1uM” value was -13.4%. With COc1ccc(Cl)cc1N/C(N)=N/c1nc(C)cc(=O)[nH]1 the “hERG current change (%, negative = inhibition) at 1uM” value was 12.3%. With Nc1nc(Cn2nnc(-c3ccccc3Cl)n2)nc(N2CCOCC2)n1 the “hERG current change (%, negative = inhibition) at 1uM” value was -25.9%. In the case of CCN1/C(=C/C=C/c2sc3ccccc3[n+]2CC)Sc2ccccc21.[I-], the “hERG current change (%, negative = inhibition) at 1uM” value is reported as -36.8%. With Cc1ccc2c(c1)c1c3n2CCN=C3CCC1.Cl the “hERG current change (%, negative = inhibition) at 1uM” value was -65.6%.
